Results from PubChem BioAssay.
Several values for one entry are separate records, joined by “and”; a condition that tells them apart may be missing. Equal values may be shown once. Activity calls are given as the source filed them. Unless noted, the rule behind the calls is not given here.

Experiment: inhibitors of Cryptococcus chitosan production, flow cytometry, Cibacron Brilliant Red staining (AID 1347148);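 note: compound exposure lasted three days at 37 degrees C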
Conditions: Cryptococcus neoformans chitosan, stronger effect = lower value; at 10 µM unless noted

Row | Structure (SMILES) | fold fluorescence
1 | CCCCCCCCCCCCC/C=C/[C@@H](O)[C@H](CO)NCCCCCCCC | 10.3 (inactive)
2 | CC(C)=CCC/C(C)=C/CC/C(C)=C/CSCC(=O)O | 2.64 (inactive)
3 | CC/C=C\C/C=C\C/C=C\C/C=C\C/C=C\C/C=C\CCC(=O)O | 4.24 (inactive)
4 | CC/C=C\C/C=C\C/C=C\CCCCCCCC(=O)O | 4.4 (inactive)
5 | CCCCCCCCCCCCC/C=C/[C@@H](O)[C@@H](N)CO | 8.01 (inactive)
6 | CC/C=C\C/C=C\C/C=C\CCCCCCCCCC(=O)O | 4.88 (inactive)
7 | O=C(O)CCC/C=C\CC1C2CCC(O2)C1CNNC(=O)Nc1ccccc1 (configuration not stated) | 4.39 (inactive)
8 | CCCCC/C=C\C/C=C\C/C=C\C/C=C\CCCC(=O)OC(CO)CO | 5.06 (inactive)
9 | CCCCC/C=C/C=C1/C(=O)C=C[C@@H]1C/C=C\CCCC(=O)O | 6.54 (inactive)
10 | CCCCCCCCCCCCC/C=C/[C@@H](O)[C@H](CO)N(C)C | 6.79 (inactive)
11 | CCCCC[C@H](O)/C=C/C1=C(CCCCCCC(=O)O)C(=O)CC1 | 3.81 (inactive)
12 | C#CCCCCCCCCCCCCCCCC(=O)O | 5.76 (inactive)
13 | CCCCC[C@H](O)/C=C/C1=C(C/C=C\CCCC(=O)O)C(=O)CC1 | 3.98 (inactive)
14 | CCCCCCCC/C=C\CCCCCCCC(=O)OC[C@H](CO)OC(C)=O | 5.82 (inactive)
15 | CCCCC/C=C\C/C=C\CCCCCCCC(=O)O | 4.86 (inactive)
16 | CCCCCCCCCCCCC/C=C/[C@@H](O)[C@H](CO)NC(=O)CCCCCCC | 4.66 (inactive)
17 | CCCCC[C@H](O)/C=C/[C@H]1C=CC(=O)[C@@H]1CCCCCCC(=O)O | 4.35 (inactive)
18 | CCCCCC#CCC#CCC#CCC#CCCCC(=O)O | 5.73 (inactive)
19 | CCCCCCCC/C=C\C/C=C\C/C=C\CCCC(=O)O | 4.51 (inactive)
20 | CC(=O)N[C@@H](CSC/C=C(\C)CC/C=C(\C)CCC=C(C)C)C(=O)O | 5 [at 136 µM] (inactive)
21 | CC/C=C\C/C=C\C/C=C\C/C=C\C/C=C\CCCCCC(=O)O | 5.56 (inactive)
22 | CC(=O)N[C@@H](CSC/C=C(\C)CC/C=C(\C)CC/C=C(\C)CCC=C(C)C)C(=O)O | 5.22 (inactive)
23 | CCCCCCCCC#CCC#CCC#CCCCC(=O)O | 6.11 (inactive)
24 | CCCCC[C@H](O)/C=C/[C@H]1C(=O)C[C@H](O)[C@@H]1C/C=C\CCCC(=O)O | 3.99 (inactive)
25 | CCCCC[C@H](O)/C=C/[C@H]1C=CC(=O)[C@@H]1C/C=C\CCCC(=O)O | 4.51 (inactive)
26 | CCCCC/C=C\C/C=C\C/C=C\C/C=C\CCCCCC(=O)O | 4.08 (inactive)
27 | CCCCC[C@H](O)/C=C/[C@H]1C(=O)C=C[C@@H]1C/C=C\CCCC(=O)O | 4.57 (inactive)

Experiment: modifiers of HSF1 nuclear foci, imaging, Selleck Cancer Library (AID 1347162; in the data active = plate-normalised HSF1 focus index below about 0.46)
Conditions: human cells, at 10 µM; SSMD: measured here: HSF1 foci SSMD mean; cell count: measured here: cell number; plate-normalised HSF1 focus index: stronger effect = lower value

Row | Structure (SMILES) | SSMD | plate-normalised HSF1 focus index | cell count
28 | COc1ccc(C2=NC(c3ccc(Cl)cc3)C(c3ccc(Cl)cc3)N2C(=O)N2CCNC(=O)C2)c(OC(C)C)c1 (configuration not stated) | 2.83 | 1.18 (inactive) | 7540
29 | CCc1cncnc1N1CCN(Cc2nc3ccc(C(F)(F)F)cc3[nH]2)CC1 | 2.94 | 1.18 (inactive) | 7470
30 | Nc1ccc2ncnc(NCCc3ccc(Oc4ccccc4)cc3)c2c1 | -5.88 | 0.65 (inactive) | 2600
31 | CO[C@H]1C[C@@H]2CC[C@@H](C)[C@@](O)(O2)C(=O)C(=O)N2CCCC[C@H]2C(=O)O[C@H]([C@H](C)C[C@@H]2CC[C@@H](O)[C@H](OC)C2)CC(=O)[C@H](C)/C=C(\C)[C@@H](O)[C@@H](OC)C(=O)[C@H](C)C[C@H](C)/C=C/C=C/C=C/1C | 1.27 | 1.08 (inactive) | 7610

Experiment: phospholipid biosynthesis inhibitors in animal cells, primary screen, cell-based, LOPAC library, screen 4 (AID 1347384)
Conditions: phospholipid biosynthesis inhibition screen, at 10 µM

Row | Structure (SMILES) | outcome
32 | CCC(CO)Nc1nc(NCc2ccccc2)c2ncn(C(C)C)c2n1 (configuration not stated) | inactive
33 | CCc1cncnc1N1CCN(Cc2nc3ccc(C(F)(F)F)cc3[nH]2)CC1 | inactive
34 | NC(N)=NCc1cccc(I)c1 | inactive
35 | O=C(O)CNC(=O)C(CS)Cc1ccccc1 (configuration not stated) | inactive
36 | CC(C)(C)[C@]1(O)CCN2C[C@H]3c4ccccc4CCc4cccc(c43)[C@@H]2C1 | inactive
37 | COc1ccc(C(=O)NCc2cccnc2)cc1C(=O)NCc1cccnc1 | inactive
38 | COc1ccc(-c2ccc(N)[n+](CCCC(=O)O)n2)cc1 | inactive
39 | COc1ccccc1N1CCN(CCCCNC(=O)c2ccc3ccccc3c2)CC1 | inactive
40 | COC(=O)C1=C(C)NC(C)=C(C(=O)OC2CCCN(Cc3ccccc3)C2)C1c1cccc([N+](=O)[O-])c1 (configuration not stated) | inactive
41 | CC(C)NC[C@H](O)c1ccc(O)c(O)c1 | inactive

Experiment: survival rescue of mitochondrial mutant cells in low glucose, primary screen, MELAS cybrids, Rieske KO mouse fibroblasts, CellTiter-Glo (AID 1508586;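 active = mean z-score across replicates of 1.96 or higher in either the MELAS or the Rieske mutant cell line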;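 note: z relative to plate mean and SD of compound and empty wells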)
Conditions: MELAS cybrid survival, CellTiter-Glo 48 h, stronger effect = higher value

Row | Structure (SMILES) | z-score
42 | COc1ccc(C2=NC(c3ccc(Cl)cc3)C(c3ccc(Cl)cc3)N2C(=O)N2CCNC(=O)C2)c(OC(C)C)c1 (configuration not stated) | 0.254 (inactive) and -0.293 (inactive) and -0.371 (inactive)
43 | CCC(CO)Nc1nc(NCc2ccccc2)c2ncn(C(C)C)c2n1 (configuration not stated) | -0.381 (inactive)
44 | CCc1cncnc1N1CCN(Cc2nc3ccc(C(F)(F)F)cc3[nH]2)CC1 | 0.232 (inactive)
45 | NC(N)=NCc1cccc(I)c1 | -0.124 (inactive)
46 | O=C(O)CNC(=O)C(CS)Cc1ccccc1 (configuration not stated) | -0.922 (inactive)
47 | CC(C)(C)[C@]1(O)CCN2C[C@H]3c4ccccc4CCc4cccc(c43)[C@@H]2C1 | 0.22 (inactive)
48 | COc1ccc(C(=O)NCc2cccnc2)cc1C(=O)NCc1cccnc1 | 0.681 (inactive) and 0.373 (inactive)
49 | COc1ccc(-c2ccc(N)[n+](CCCC(=O)O)n2)cc1 | 0.473 (inactive)
50 | Nc1ccc2ncnc(NCCc3ccc(Oc4ccccc4)cc3)c2c1 | -0.305 (inactive)
51 | COc1ccccc1N1CCN(CCCCNC(=O)c2ccc3ccccc3c2)CC1 | -0.843 (inactive)
52 | COC(=O)C1=C(C)NC(C)=C(C(=O)OC2CCCN(Cc3ccccc3)C2)C1c1cccc([N+](=O)[O-])c1 (configuration not stated) | -0.438 (inactive)
53 | CO[C@H]1C[C@@H]2CC[C@@H](C)[C@@](O)(O2)C(=O)C(=O)N2CCCC[C@H]2C(=O)O[C@H]([C@H](C)C[C@@H]2CC[C@@H](O)[C@H](OC)C2)CC(=O)[C@H](C)/C=C(\C)[C@@H](O)[C@@H](OC)C(=O)[C@H](C)C[C@H](C)/C=C/C=C/C=C/1C | -0.0487 (inactive)
54 | CC(C)NC[C@H](O)c1ccc(O)c(O)c1 | -0.508 (inactive)
